In the library only some 2% were active in any assay of this set; here they are far more common.
JMJD2E inh: qHTS Assay for Inhibitors of Human Jumonji Domain Containing 2E (JMJD2E); Lysine-specific demethylase 4E (Homo sapiens), B2RXH2; JMJD2E catalytic domain, FDH-coupled NADH fluorescence (FDH is formaldehyde dehydrogenase); Potency, µM (highest dose often 57.1 µM), most hits filed as inhibitors; 230,000 tested, 1.6% active; AID 2147, 2009; active means well fitted inhibition curve with a large enough effect, not every such curve was filed as active; inconclusive means small, poorly fitted or top-dose-only effect, or another doubt; inactive means no such curve, though single readings can be large or run the other way; further: nearly all actives have a fitted effect of over 50% in size
Target sequence (B2RXH2 1-337 limits assumed): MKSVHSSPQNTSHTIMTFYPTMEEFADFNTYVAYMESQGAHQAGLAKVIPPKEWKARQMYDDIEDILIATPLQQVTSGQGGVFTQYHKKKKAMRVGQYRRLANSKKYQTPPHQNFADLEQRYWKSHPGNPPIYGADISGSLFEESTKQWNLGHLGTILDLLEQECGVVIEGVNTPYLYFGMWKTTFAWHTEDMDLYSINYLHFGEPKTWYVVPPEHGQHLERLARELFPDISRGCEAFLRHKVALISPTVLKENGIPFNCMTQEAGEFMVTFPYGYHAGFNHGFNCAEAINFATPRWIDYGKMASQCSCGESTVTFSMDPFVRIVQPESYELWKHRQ
HTT ATP protect: qHTS Multiplex Assay to Identify Dual Action Probes in a Cell Model of Huntington: Cytoprotection (ATP) | PC12 HTT-Q103 induced, cytoprotection, ATP luminescence, 40 h | Potency, µM (doses to about 56.4 µM), hits mostly activators | AID 1471, 2008 | 230,000 tested, 0.14% active; further: nearly all actives have a fitted effect of over 45% in size
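Compounds added alongside 100 nM tebufenozide, which induces toxic Q103 huntingtin exon 1-GFP in stable PC12 cells; surviving cells quantified by luminescent ATP measurement. Medium: phenol red-free DMEM, 5% equine and 5% calf serum.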
TR SRC2 fluor cs: Total Fluorescence Counterscreen for Inhibitors of the Interaction of Thyroid Hormone Receptor and Steroid Receptor Coregulator 2. Potency, µM (top dose mostly 106 µM). AID 1479, 2009. TRb/SRC2 Texas Red total fluorescence interference. 280,000 tested, 0.29% active; active means well fitted curve in either direction with a large enough effect; inconclusive means small, poorly fitted or top-dose-only effect
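Human TRb ligand-binding domain at 0.6 uM with 20 nM Texas Red SRC2 peptide in Tris buffer containing 1 uM T3 and 5% DMSO, incubated with compound 5 h at ambient temperature. Total fluorescence (555/632 nm) calculated as parallel + 2 × perpendicular.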
HTT aggregate: qHTS Multiplex Assay to Identify Dual Action Probes in a Cell Model of Huntington: Aggregate Formation (GFP) | PC12 HttQ103-GFP aggregates, Acumen cytometry, 40 h | Potency, µM (titrated, usually from 46.1 µM), hits mostly inhibitors | 220,000 tested, 1.1% active | AID 1688, 2009; further: nearly all actives have a fitted effect of over 60% in size
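Inducible Q103 Huntingtin exon 1–GFP PC12 line, 1500 cells/well in phenol red free DMEM with 5% equine and 5% calf serum. Tebufenozide 100 nM induced expression; compounds titrated; aggregates quantified by cytometry.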
Coupling enz: qHTS Assay for Inhibitors of Fructose-1,6-bisphosphate Aldolase from Giardia Lamblia: Coupling assay counterscreen; activity change, negative = inhibition, % at 58.2 µM, hits read low; coupling enzyme system counterscreen, AmpLite Red fluorescence; 290,000 tested, 0.67% active; in the data active means activity change below about -30%
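Coupling enzymes only (glyceraldehyde-3-phosphate) + compound, at 57.5 uM final, 10 min RT; add substrate/coupling/AmpLite Red mix, 20 min RT; fluorescence ex 525/em 598 nm. Actives flag coupling-system interference.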
TRb-SRC2 inh: qHTS for Inhibitors of the Interaction of Thyroid Hormone Receptor and Steroid Receptor Coregulator 2; Potency, µM (highest dose often 106 µM), usual class: inhibitors; TRbeta-SRC2 peptide binding, fluorescence polarization; receptor liganded with 1 µM T3; 280,000 tested, 0.065% active; Thyroid hormone receptor beta (Homo sapiens), P10828; further: nearly all actives have a fitted effect of over 50% in size
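Fluorescence polarization of 20 nM Texas Red SRC2 peptide (20-aa NR interaction domain) bound to 0.6 uM human TRb ligand-binding domain, with 1 uM T3, after 5 hr at ambient temperature; inhibition seen as decreased polarization.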
Hits are given with their value; [ ] = remark or other dose. Unless noted, the call rests on the fitted dose curve; in most records, active means well fitted curve in the direction sought with a large enough effect; inconclusive means small, poorly fitted or top-dose-only effect, or another doubt; inactive means no such curve, though single readings can be large; an effect the other way counts as inactive or inconclusive.

`CC(=O)Nc1sc(N/N=C\c2ccc(O)cc2)nc1-c1cccs1` gave JMJD2E inh inactive, HTT ATP protect inactive[10 µM], TR SRC2 fluor cs inactive, HTT aggregate inactive[9.22 µM], Coupling enz inactive and TRb-SRC2 inh inactive.
For O=C1C=C(O)c2cccc3cccc1c23 the results were Coupling enz inactive.
CCN(Cc1ccncc1)Cc1nc(Cc2ccccc2Cl)no1 was read as JMJD2E inh inactive, HTT ATP protect inactive, TR SRC2 fluor cs inactive, HTT aggregate 17.8µM, Coupling enz inactive and TRb-SRC2 inh inactive.
Screening CCC(=O)n1nc(-c2ccco2)nc1SCc1ccccc1 returned JMJD2E inh inactive, HTT ATP protect inactive, TR SRC2 fluor cs inactive, HTT aggregate inactive, Coupling enz inactive and TRb-SRC2 inh inactive.
For CCOc1ccc(N(CC(=O)Nc2cccc(OC)c2)S(=O)(=O)c2c(C)noc2C)cc1 the results were JMJD2E inh inactive, HTT ATP protect inactive[10 µM], TR SRC2 fluor cs inactive, HTT aggregate inactive, Coupling enz inactive and TRb-SRC2 inh inactive.
`Cc1c(C#N)c(NC(=O)CCl)n(Cc2cccs2)c1C` gave JMJD2E inh inactive, HTT ATP protect inactive[10 µM], TR SRC2 fluor cs inactive, HTT aggregate 20µM, Coupling enz inactive and TRb-SRC2 inh inactive.
CCCc1cc(=O)[nH]c(SCc2nc(-c3ccc(OCC)cc3)no2)n1 was read as TR SRC2 fluor cs inactive and TRb-SRC2 inh inactive.
For C=CCc1c(C)nc(C)nc1N/N=C/c1ccc([N+](=O)[O-])cc1 the results were JMJD2E inh inactive, HTT ATP protect inactive, TR SRC2 fluor cs inactive, HTT aggregate inactive, Coupling enz inactive and TRb-SRC2 inh inactive.
Screening COCCCNC(=O)c1nn(C)c2c1CS(=O)(=O)c1ccccc1-2 returned TR SRC2 fluor cs 100µM[quencher] and TRb-SRC2 inh inactive.
`CN1CCN/C1=C(/C(Cl)=C(Cl)Cl)[N+](=O)[O-]` gave JMJD2E inh inactive, HTT ATP protect inactive, TR SRC2 fluor cs inactive, HTT aggregate 16µM, Coupling enz inactive and TRb-SRC2 inh inactive.
Screening CC[N+](CC)(CC)CCOc1ccc(/C=C\c2ccccc2)cc1 returned JMJD2E inh 25µM, HTT ATP protect inactive, TR SRC2 fluor cs inactive, Coupling enz inactive and TRb-SRC2 inh inactive.
Screening Cc1cc(-n2c(C)cc(C(=O)CSc3ncnc4ccccc34)c2C)no1 returned JMJD2E inh inactive, HTT ATP protect inactive, TR SRC2 fluor cs inactive, HTT aggregate 1.78µM, Coupling enz inactive and TRb-SRC2 inh inactive.
Screening Cc1ccc(Oc2ccc(C(=O)NCc3ccncc3)cc2)cc1 returned JMJD2E inh inactive, HTT ATP protect inactive, TR SRC2 fluor cs inactive, HTT aggregate 11.2µM, Coupling enz inactive and TRb-SRC2 inh inactive.
COc1ccc(NC(=O)c2ccc(-c3ccc([N+](=O)[O-])cc3)o2)cc1 was read as JMJD2E inh inactive, HTT ATP protect inactive, TR SRC2 fluor cs 32µM[quencher], HTT aggregate inactive, Coupling enz -31 and TRb-SRC2 inh inconclusive.
Screening O=C(NNC(=O)c1cccnc1SCc1cccc([N+](=O)[O-])c1)c1ccccn1 returned JMJD2E inh 10µM, HTT ATP protect inactive[10 µM], TR SRC2 fluor cs inactive, HTT aggregate inconclusive, Coupling enz inactive and TRb-SRC2 inh inactive.

Source: PubChem (National Center for Advancing Translational Sciences (NCATS))
